Measurements published in PubChem BioAssay.
“And” between values parts separate entries of the source, which are not always exact repeats. Equal values may be shown once. Inconclusive results are not listed. The source made the active and inactive calls.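 How the source made its calls, unless noted: active means normalized viability below 100% at a tested concentration; inactive means the rest.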

Experiments:
[1] = Wnt pathway potentiators raising nuclear beta-catenin – imaging, WNT3A-conditioned medium, mouse C2C12, NPC library, primary screen (AID 1117326; in the data active means nuclear beta-catenin stimulation mostly above about 4.2%, no sharp cut-off; inactive means mostly below about 10%); settings: stronger effect = higher value
[2] = stimulators of insulin release from INS-1E, primary screen, cell-based, 5 mM glucose, NPC library (AID 1117329;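 active means compound raises insulin release from rat beta cells at 5 mM glucose, no numeric limit stated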); settings: rat INS-1E insulin secretion, at 10 µM, stronger effect = higher value
[3] = growth inhibition of GSK3B-pretreated HCT116 cells – cell-based, CellTiter-Glo, 0.2 to 20 µM (AID 1117336;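 active means compounds lowering colon cancer cell viability after pretreatment blocking the GSK3B kinase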); settings: HCT116 viability after GSK3B inhibitor, at 20 µM, stronger effect = higher value
[4] = inhibition of endothelial tube formation, primary screen, imaging, VEGF stimulated, CD31 staining, tube area, NPC library (AID 1117340;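 active means compound that reduces growth-factor-driven endothelial tube area in a mixed cell culture, no cutoff stated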); settings: VEGF-stimulated ADSC/ECFC co-culture, at 10 µM, stronger effect = higher value
[5] = GLP1 release stimulators, primary, NCI-H716, NPC library (AID 1117341;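 active means compound raises GLP1 secretion from the human gut endocrine cells, with no numeric limit stated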); settings: NCI-H716 cells, at 10 µM, stronger effect = higher value
[6] = HCT116 colon cancer cell growth inhibition, primary screen, CellTiter-Glo luminescence, NPC library (AID 1117342;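 active means compounds that lower survival of HCT116 colon cancer cells in the luminescence readout, no numeric limit stated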); settings: at 20 µM (top of the series)
[7] = reduced SW480 viability measured with CellTiter-Glo, NPC library, primary (AID 1117343;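 active means compounds that lower viability of the colon cancer cells in the luminescence readout, with no numeric limit stated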); settings: CellTiter-Glo luminescence; at 20 µM (top of the series) unless noted
[8] = NPC library primary testing for decreased DLD-1 cell viability via CellTiter-Glo (AID 1117346;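 active means compounds that lower survival of DLD-1 colon cancer cells in the luminescence readout, no cutoff given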); settings: DLD-1 viability, CellTiter-Glo luminescence; at 20 µM (top of the series)
[9] = viability loss with induced miR-34 in A549 – imaging, A549 dox-inducible miR-34, nuclei and caspase counts, primary screen (AID 1347080;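 active means compounds whose cell count with miR-34 switched on is under 0.7 times the count with it off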); settings: A549 miR-34 inducible, Hoechst nuclei count, 48 h
[10] = viability loss in pontine glioma line – cell-based, JHH-DIPG-1, MIPE4.0, CellTiter-Glo, qHTS, dose response (AID 1347062; cut-off not given, nearly all actives have AC50 up to about 27 µM); settings: JHH-DIPG-1 viability, CellTiter-Glo ATP luminescence
[11] = viability loss in pontine glioma line – cell-based, SU-DIPG-IV, MIPE4.0, CellTiter-Glo, qHTS, dose response (AID 1347063; cut-off not given, nearly all actives have AC50 up to about 30 µM;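 further: compound exposure lasted 48 hours before the viability readout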); settings: CellTiter-Glo ATP luminescence
[12] = MELAS cybrid and Rieske KO viability enhancers – cell-based, MELAS cybrids, Rieske KO mouse fibroblasts, CellTiter-Glo, primary screen (AID 1508586;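 active means mean z-score across replicates of 1.96 or higher in either the MELAS or the Rieske mutant cell line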;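 further: z relative to plate mean and SD of compound and empty wells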); settings: low glucose
[13] = drug combination growth inhibition, ovarian cancer – cell-based, oncology-focused library, rucaparib conditional, profiling panel (AID 1508598); settings: patient-derived ovarian cancer cells, CellTiter-Glo viability, 144 h, stronger effect = lower value
[14] = biological target: NAD(+) hydrolase SARM1 (Homo sapiens) (UniProt Q6SZW1); test: blocking NAD cleavage by SARM1 SAM-TIR – cell lysate, NAD-Glo luminescence (AID 1508614;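 active means compound whose remaining NAD level is above about 45 nM, limit read from the data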); settings: SAM-TIR HEK293T lysate NADase, at 1 µM, stronger effect = higher value
[15] = P. berghei load reduction in hepatocytes – cell-based, HepG2, luciferase luminescence, HepG2 viability, primary screen (AID 624349; in the data active means parasite load remaining mostly below about 12%, no sharp cut-off; inactive means mostly above about 10%;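 further: 100% = mean of DMSO negative control wells on the same plate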); settings: P. berghei liver stage in HepG2, luciferase luminescence, concentration not given here; parasite load remaining: stronger effect = lower value; viability: measured here: HepG2 viability without parasites
[16] = galactose survival enhancers in mitochondrial complex I cybrids – cell-based, galactose medium, ATP luminescence, primary screen (AID 1645843;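 active means z-score of at least 1.8 in each of two replicates, scored against plate mean and spread of sample wells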;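 further: positive z means more ATP and so rescue of galactose-driven cybrid death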); settings: complex I mutant cybrid cells, 72 h, stronger effect = higher value
[17] = stronger effect = lower value, cell number ratio, induced over uninduced
[18] = measured here: relative caspase fold change +Dox/-Dox
[19] = measured here: total cells with miR-34 induction, stronger effect = lower value
[20] = measured here: total cells without miR-34 induction
[21] = MELAS cybrid survival, CellTiter-Glo 48 h, stronger effect = higher value
[22] = Rieske KO mouse fibroblast survival, CellTiter-Glo 72 h

Chain of NAD(+) hydrolase SARM1 (Homo sapiens) (Q6SZW1 whole entry, looked up): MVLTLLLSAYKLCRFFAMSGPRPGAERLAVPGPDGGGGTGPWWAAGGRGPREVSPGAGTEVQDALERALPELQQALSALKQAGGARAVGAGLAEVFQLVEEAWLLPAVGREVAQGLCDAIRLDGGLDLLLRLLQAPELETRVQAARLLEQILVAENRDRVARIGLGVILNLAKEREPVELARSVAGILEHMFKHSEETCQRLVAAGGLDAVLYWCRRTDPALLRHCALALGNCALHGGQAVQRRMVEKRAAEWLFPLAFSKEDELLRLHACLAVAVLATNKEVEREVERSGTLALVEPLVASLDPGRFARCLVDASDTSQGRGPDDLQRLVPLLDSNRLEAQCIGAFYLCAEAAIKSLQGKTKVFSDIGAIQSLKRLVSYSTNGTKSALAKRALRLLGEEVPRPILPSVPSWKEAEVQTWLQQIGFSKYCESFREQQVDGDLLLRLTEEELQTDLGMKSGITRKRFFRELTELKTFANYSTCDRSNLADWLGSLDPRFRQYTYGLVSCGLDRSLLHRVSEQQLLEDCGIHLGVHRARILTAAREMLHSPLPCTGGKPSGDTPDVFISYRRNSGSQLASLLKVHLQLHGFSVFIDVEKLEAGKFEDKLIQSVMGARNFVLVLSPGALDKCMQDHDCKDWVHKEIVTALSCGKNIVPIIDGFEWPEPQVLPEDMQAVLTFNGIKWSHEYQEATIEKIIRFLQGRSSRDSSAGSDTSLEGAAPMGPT

CCCCCCCCCCCCCCCCNc1ccc(C(=O)O)cc1
inactive: nuclear beta-catenin stimulation ([1]; at 10 µM) 11.3% | insulin secretion stimulation [2] 4.2% | GLP1 secretion stimulation [5] -2.9% | inhibition of viability [6] 45% | fold change [9, 17] 0.865
4330: cell count [9, 19]
5010: cell count [9, 20]
0.501: fold change [9, 18]
1.2%: nuclear beta-catenin stimulation ([1]; stimulation, at 2 µM)
active: viability decrease [3] 68.9% | tube area decrease [4] 109% | viability decrease (inhibition) [7] 72.6% | viability decrease (inhibition) [8] 61.9%

COc1nc(N)nc2c1ncn2[C@@H]1O[C@H](CO)[C@@H](O)[C@@H]1O
0.487: z-score [12, 22]
inactive: nuclear beta-catenin stimulation ([1]; at 10 µM) 2.7% | insulin secretion stimulation [2] -1.9% | viability decrease [3] -1.5% | tube area decrease [4] 5.7% | GLP1 secretion stimulation [5] 0.9% | inhibition of viability [6] -1.43% | viability decrease (inhibition) [7] -15.5% | viability decrease (inhibition) [8] -11.9% | outcome [10] | outcome [11] | z-score [12, 21] 0.551 | viability ([13]; at 0.000305 µM, OCI-C5x cells, with rucaparib 10 µM, 100% = cells with rucaparib alone) 129% | viability ([13]; at 0.000305 µM, OCI-C5x cells, without rucaparib) 109% | viability ([13]; at 0.000305 µM, OCI-P5x cells, with rucaparib 20 µM, 100% = cells with rucaparib alone) 104% | viability ([13]; at 0.000305 µM, OCI-P5x cells, without rucaparib) 107% | viability ([13]; at 0.00122 µM, OCI-C5x cells, with rucaparib 10 µM, 100% = cells with rucaparib alone) 114% | viability ([13]; at 0.00122 µM, OCI-C5x cells, without rucaparib) 106% | viability ([13]; at 0.00122 µM, OCI-P5x cells, with rucaparib 20 µM, 100% = cells with rucaparib alone) 101% | viability ([13]; at 0.00122 µM, OCI-P5x cells, without rucaparib) 105% | viability ([13]; at 0.00488 µM, OCI-C5x cells, with rucaparib 10 µM, 100% = cells with rucaparib alone) 108% | viability ([13]; at 0.00488 µM, OCI-P5x cells, with rucaparib 20 µM, 100% = cells with rucaparib alone) 101% | viability ([13]; at 0.0195 µM, OCI-C5x cells, with rucaparib 10 µM, 100% = cells with rucaparib alone) 112% | viability ([13]; at 0.0195 µM, OCI-P5x cells, without rucaparib) 102% | viability ([13]; at 0.0781 µM, OCI-C5x cells, with rucaparib 10 µM, 100% = cells with rucaparib alone) 113% | viability ([13]; at 0.0781 µM, OCI-P5x cells, without rucaparib) 101% | viability ([13]; at 0.313 µM, OCI-C5x cells, with rucaparib 10 µM, 100% = cells with rucaparib alone) 101% | viability ([13]; at 1.25 µM, OCI-C5x cells, with rucaparib 10 µM, 100% = cells with rucaparib alone) 102% | remaining NAD [14] 10 nM
0.8%: nuclear beta-catenin stimulation ([1]; stimulation, at 2 µM)
active: viability ([13]; at 0.00488 µM, OCI-C5x cells, without rucaparib) 98% | viability ([13]; at 0.00488 µM, OCI-P5x cells, without rucaparib) 97.2% | viability ([13]; at 0.0195 µM, OCI-C5x cells, without rucaparib) 96.1% | viability ([13]; at 0.0195 µM, OCI-P5x cells, with rucaparib 20 µM, 100% = cells with rucaparib alone) 94% | viability ([13]; at 0.0781 µM, OCI-C5x cells, without rucaparib) 99.7% | viability ([13]; at 0.0781 µM, OCI-P5x cells, with rucaparib 20 µM, 100% = cells with rucaparib alone) 94.2% | viability ([13]; at 0.313 µM, OCI-C5x cells, without rucaparib) 90.4% | viability ([13]; at 0.313 µM, OCI-P5x cells, with rucaparib 20 µM, 100% = cells with rucaparib alone) 98% | viability ([13]; at 0.313 µM, OCI-P5x cells, without rucaparib) 97% | viability ([13]; at 1.25 µM, OCI-C5x cells, without rucaparib) 83.3% | viability ([13]; at 1.25 µM, OCI-P5x cells, with rucaparib 20 µM, 100% = cells with rucaparib alone) 90.5% | viability ([13]; at 1.25 µM, OCI-P5x cells, without rucaparib) 90.1% | viability ([13]; at 5 µM, OCI-C5x cells, with rucaparib 10 µM, 100% = cells with rucaparib alone) 92.9% | viability ([13]; at 5 µM, OCI-C5x cells, without rucaparib) 84.3% | viability ([13]; at 5 µM, OCI-P5x cells, with rucaparib 20 µM, 100% = cells with rucaparib alone) 80.3% | viability ([13]; at 5 µM, OCI-P5x cells, without rucaparib) 90%

CCCS(=O)c1ccc2nc(NC(=O)OC)[nH]c2c1 (stereo not drawn)
0.419 and -0.334: z-score [12, 22]
7350 and 6760: cell count [9, 20]
6780 and 6570: cell count [9, 19]
-1.8%: nuclear beta-catenin stimulation ([1]; stimulation, at 2 µM)
active: viability decrease [3] 71.2% | inhibition of viability [6] 65.2% | viability decrease (inhibition) [7] 87.9% | AC50 [11] 14.8 µM
83%: viability [15]
inactive: parasite load remaining [15] 34.6% | nuclear beta-catenin stimulation ([1]; at 10 µM) 4.7% | insulin secretion stimulation [2] 0.2% | tube area decrease [4] 20.1% | GLP1 secretion stimulation [5] 0.6% | viability decrease (inhibition) [8] 29.6% | fold change [9, 17] 0.922 and 0.972 | z-score [12, 21] -0.274 and -0.499 | z-score [16] 0.54
0.991 and 1.16: fold change [9, 18]
